Consider 1 sequence from PMC7862700, “An all-to-all approach to the identification of sequence-specific readers for epigenetic DNA modifications on cytosine”.

Common to all, as to test: DAPPL (digital affinity profiling via proximity ligation, sequencing); 10 mM Tris-HCl pH 7.5, 50 mM NaCl, 1 mM DTT, 4% glycerol, room temperature, 30 min; GST-TFs on glutathione beads, 16-mer random dsDNA library, 0.1% formaldehyde crosslink after washing; high values mean tight binding
One assay concerns the target T1, FEV (Homo sapiens, UniProt Q99581 1-238).
T1 sequence: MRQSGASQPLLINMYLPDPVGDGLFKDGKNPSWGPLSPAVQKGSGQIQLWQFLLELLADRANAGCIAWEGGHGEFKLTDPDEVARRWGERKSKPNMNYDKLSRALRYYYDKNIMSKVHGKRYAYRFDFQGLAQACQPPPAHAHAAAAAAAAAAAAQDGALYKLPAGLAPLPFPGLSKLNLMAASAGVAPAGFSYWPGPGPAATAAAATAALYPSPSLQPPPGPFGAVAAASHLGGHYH
The following applies: protein: recombinant; tags: N-terminal GST; dsDNA, one strand shown. The method in brief:
(§1)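 Binding signal is each hexamer's read frequency for a factor divided by its frequency in the tag-only sample. The factors were GST-fused human transcription factors from yeast, captured on glutathione beads, DNA-barcoded and pooled with that sample. Pools were incubated with 200 nmole of a random double-stranded 16-mer DNA library in Tris/NaCl/DTT/glycerol buffer at room temperature for 30 min, then washed, crosslinked with 0.1% formaldehyde, proximity-ligated with BsaI/T4 ligase (1 h, 37 °C), PCR-amplified and sequenced on an Illumina NextSeq500.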

Another assay concerns the target ETV5 (Homo sapiens, UniProt P41161 1-510). The note with it: protein: recombinant; tags: N-terminal GST; dsDNA, one strand shown. The method in brief: as §1
In another assay the target is HSF1 (Homo sapiens, UniProt Q00613 1-529). The note with it: protein: recombinant; tags: N-terminal GST; chain copies: 3; dsDNA, one strand shown. The method in brief: as §1
Chain of HSF1 (Q00613 whole entry): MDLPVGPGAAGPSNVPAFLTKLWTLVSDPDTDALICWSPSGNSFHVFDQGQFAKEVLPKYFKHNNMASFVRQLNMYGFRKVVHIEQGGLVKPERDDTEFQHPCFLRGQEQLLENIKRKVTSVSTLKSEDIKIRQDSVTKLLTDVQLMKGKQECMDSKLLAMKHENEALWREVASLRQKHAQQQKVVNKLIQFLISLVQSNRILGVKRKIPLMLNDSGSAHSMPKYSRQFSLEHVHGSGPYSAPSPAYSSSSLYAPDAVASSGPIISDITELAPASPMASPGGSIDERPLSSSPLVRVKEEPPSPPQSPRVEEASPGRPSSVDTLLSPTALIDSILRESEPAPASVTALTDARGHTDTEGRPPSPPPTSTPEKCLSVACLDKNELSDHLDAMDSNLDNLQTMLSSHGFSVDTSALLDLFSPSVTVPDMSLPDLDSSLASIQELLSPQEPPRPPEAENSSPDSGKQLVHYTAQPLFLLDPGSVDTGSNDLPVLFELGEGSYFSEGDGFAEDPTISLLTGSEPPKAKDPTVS
A further assay deals with T2, SPIC (Homo sapiens, UniProt Q8N5J4 1-248).
T2 sequence: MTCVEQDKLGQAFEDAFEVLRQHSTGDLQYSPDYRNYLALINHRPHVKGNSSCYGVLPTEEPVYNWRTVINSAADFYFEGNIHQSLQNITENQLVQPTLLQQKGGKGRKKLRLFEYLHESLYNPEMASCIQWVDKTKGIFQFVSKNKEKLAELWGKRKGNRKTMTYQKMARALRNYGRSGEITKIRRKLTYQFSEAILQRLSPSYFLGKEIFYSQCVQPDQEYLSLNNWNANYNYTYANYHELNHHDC
The note with it: protein: recombinant; tags: N-terminal GST; dsDNA, one strand shown. The method in brief: as §1

A further assay deals with ELF4 (Homo sapiens, UniProt Q99607 1-663). The following applies: protein: recombinant; tags: N-terminal GST; dsDNA, one strand shown. In a few lines: as §1
Chain of ELF4 (Q99607 whole entry): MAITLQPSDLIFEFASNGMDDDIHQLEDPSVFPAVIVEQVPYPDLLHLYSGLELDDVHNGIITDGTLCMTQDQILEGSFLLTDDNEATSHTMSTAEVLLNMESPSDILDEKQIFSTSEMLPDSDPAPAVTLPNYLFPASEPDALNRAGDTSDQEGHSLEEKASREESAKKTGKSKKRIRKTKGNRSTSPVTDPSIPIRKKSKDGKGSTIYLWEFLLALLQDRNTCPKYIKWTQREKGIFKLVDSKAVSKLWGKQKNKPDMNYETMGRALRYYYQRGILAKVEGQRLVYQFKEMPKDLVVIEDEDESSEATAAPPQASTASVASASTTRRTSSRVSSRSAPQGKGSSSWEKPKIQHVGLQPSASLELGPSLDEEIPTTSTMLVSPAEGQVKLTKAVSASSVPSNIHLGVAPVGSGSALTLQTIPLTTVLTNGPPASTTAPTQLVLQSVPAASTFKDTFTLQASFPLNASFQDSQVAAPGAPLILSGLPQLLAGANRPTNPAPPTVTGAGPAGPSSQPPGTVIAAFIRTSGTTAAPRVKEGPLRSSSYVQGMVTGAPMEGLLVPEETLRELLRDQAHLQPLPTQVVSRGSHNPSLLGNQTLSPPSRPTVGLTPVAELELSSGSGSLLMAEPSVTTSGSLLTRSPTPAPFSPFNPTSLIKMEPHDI
The target of another assay is T3, ELK4 (Homo sapiens, UniProt P28324-2 1-405).
T3 sequence: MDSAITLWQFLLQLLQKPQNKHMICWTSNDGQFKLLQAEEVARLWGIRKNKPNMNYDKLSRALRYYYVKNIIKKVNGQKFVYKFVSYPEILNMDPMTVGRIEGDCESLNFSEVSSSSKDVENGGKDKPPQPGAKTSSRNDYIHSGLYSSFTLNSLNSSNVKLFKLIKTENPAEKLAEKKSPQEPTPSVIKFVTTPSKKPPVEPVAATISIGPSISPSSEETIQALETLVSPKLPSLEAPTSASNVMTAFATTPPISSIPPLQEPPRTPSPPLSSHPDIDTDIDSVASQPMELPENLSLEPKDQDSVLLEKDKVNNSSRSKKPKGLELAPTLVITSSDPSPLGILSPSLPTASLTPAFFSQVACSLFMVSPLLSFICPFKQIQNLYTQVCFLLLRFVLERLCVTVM
The note with it: protein: recombinant; tags: N-terminal GST; dsDNA, one strand shown. In a few lines:
as §1

The next assay deals with T4, ETV2 (Homo sapiens, UniProt O00321 1-342).
T4 sequence: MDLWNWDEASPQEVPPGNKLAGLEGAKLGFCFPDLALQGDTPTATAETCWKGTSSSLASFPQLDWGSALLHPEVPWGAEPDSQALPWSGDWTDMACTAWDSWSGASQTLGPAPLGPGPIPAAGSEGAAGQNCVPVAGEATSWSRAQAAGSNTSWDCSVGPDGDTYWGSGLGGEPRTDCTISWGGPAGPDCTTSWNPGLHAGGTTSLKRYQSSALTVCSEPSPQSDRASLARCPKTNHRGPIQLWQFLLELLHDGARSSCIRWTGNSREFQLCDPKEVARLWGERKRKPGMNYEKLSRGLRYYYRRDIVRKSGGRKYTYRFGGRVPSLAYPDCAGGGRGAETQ
The note with it: protein: recombinant; tags: N-terminal GST; dsDNA, one strand shown. In a few lines:
as §1

A further assay addresses T5, ELF3 (Homo sapiens, UniProt P78545 1-371).
T5 sequence: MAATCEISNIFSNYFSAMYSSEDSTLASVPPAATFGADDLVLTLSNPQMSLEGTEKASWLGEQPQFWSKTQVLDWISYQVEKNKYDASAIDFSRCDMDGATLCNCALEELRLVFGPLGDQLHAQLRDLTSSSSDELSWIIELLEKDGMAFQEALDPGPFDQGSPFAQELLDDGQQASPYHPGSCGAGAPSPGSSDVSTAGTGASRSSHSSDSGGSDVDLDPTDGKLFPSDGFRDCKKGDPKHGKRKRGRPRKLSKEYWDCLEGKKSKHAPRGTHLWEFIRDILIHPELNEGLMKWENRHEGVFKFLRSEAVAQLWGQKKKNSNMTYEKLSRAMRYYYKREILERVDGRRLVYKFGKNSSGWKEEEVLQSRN
The note with it: protein: recombinant; tags: N-terminal GST; dsDNA, one strand shown. In a few lines: as §1

Another assay has as its target CRX (Homo sapiens, UniProt O43186 1-299). The following applies: protein: recombinant; tags: N-terminal GST; dsDNA, one strand shown. In a few lines: as §1
Another assay has as its target ETV1 (Homo sapiens, UniProt P50549 1-477). The note with it: protein: recombinant; tags: N-terminal GST; dsDNA, one strand shown. The method in brief: as §1
For another assay, the target named is T6, ERF (Homo sapiens, UniProt P50548 1-548).
T6 sequence: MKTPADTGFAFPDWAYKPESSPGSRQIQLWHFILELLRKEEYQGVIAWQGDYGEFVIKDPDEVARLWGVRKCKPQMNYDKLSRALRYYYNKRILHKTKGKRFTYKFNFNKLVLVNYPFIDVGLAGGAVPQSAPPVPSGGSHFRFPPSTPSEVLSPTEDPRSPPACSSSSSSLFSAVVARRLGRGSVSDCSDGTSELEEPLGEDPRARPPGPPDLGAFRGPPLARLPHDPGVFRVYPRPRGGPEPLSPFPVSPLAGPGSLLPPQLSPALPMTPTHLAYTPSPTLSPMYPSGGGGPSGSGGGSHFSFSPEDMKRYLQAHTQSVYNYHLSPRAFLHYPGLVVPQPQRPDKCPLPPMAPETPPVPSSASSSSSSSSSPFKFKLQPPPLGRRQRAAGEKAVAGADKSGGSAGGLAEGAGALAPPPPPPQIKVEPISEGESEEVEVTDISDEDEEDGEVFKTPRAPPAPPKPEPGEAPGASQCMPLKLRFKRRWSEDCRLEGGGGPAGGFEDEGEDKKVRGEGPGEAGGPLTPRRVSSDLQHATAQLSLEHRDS
The note with it: protein: recombinant; tags: N-terminal GST; dsDNA, one strand shown. The method in brief: as §1

The next assay addresses T7, ETV3L (Homo sapiens, UniProt Q6ZN32 1-361).
T7 sequence: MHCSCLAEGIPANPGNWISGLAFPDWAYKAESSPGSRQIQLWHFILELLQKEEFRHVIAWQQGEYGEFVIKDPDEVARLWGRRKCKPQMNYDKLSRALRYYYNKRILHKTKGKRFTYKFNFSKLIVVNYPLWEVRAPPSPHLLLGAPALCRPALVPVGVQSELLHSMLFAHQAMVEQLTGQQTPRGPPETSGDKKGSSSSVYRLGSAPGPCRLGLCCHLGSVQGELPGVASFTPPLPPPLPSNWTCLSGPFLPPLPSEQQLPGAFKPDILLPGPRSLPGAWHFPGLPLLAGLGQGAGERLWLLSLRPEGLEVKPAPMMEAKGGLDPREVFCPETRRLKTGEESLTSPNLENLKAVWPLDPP
The following applies: protein: recombinant; tags: N-terminal GST; dsDNA, one strand shown. In a few lines: as §1

Another assay has as its target T8, ETS2 (Homo sapiens, UniProt P15036 1-469).
T8 sequence: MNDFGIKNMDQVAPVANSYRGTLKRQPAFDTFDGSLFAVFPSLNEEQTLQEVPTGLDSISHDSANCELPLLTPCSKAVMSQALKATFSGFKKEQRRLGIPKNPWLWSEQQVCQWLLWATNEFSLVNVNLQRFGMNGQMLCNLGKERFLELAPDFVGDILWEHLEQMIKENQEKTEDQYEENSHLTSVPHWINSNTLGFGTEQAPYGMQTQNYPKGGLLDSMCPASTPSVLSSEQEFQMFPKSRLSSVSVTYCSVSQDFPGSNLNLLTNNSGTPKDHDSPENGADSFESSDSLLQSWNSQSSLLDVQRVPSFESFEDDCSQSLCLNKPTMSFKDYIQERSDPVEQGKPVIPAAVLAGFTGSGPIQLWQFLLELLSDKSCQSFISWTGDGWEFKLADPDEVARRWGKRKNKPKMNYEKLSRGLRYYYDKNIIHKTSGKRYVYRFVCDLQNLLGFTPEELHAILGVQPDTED
The following applies: protein: recombinant; tags: N-terminal GST; dsDNA, one strand shown. The method in brief: as §1

A further assay deals with T9, SPDEF (Homo sapiens, UniProt O95238 1-335).
T9 sequence: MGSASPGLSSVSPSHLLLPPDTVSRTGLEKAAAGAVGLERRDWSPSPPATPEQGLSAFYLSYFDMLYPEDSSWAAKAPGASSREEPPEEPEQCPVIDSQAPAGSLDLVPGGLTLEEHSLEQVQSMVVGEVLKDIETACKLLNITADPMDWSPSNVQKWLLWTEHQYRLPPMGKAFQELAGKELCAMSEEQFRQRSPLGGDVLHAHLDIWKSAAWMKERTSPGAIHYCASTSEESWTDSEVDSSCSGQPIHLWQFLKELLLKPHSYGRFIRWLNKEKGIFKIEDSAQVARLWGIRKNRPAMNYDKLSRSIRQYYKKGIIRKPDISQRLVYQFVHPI
The following applies: protein: recombinant; tags: N-terminal GST; dsDNA, one strand shown. In a few lines: as §1

For another assay, the target named is T10, ETV7 (Homo sapiens, UniProt Q9Y603 1-341).
T10 sequence: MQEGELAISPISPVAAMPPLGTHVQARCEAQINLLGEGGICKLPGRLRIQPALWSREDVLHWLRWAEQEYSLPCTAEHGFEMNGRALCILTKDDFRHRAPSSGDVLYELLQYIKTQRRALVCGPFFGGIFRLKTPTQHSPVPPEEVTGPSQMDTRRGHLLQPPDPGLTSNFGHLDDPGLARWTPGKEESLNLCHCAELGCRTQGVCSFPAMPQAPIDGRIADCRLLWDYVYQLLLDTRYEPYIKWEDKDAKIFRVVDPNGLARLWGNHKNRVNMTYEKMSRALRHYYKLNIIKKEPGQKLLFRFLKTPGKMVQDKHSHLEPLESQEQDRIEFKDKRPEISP
The note with it: protein: recombinant; tags: N-terminal GST; dsDNA, one strand shown. In a few lines:
as §1

The target of the next assay is T11, ELF5 (Homo sapiens, UniProt Q9UKW6-2 1-255).
T11 sequence: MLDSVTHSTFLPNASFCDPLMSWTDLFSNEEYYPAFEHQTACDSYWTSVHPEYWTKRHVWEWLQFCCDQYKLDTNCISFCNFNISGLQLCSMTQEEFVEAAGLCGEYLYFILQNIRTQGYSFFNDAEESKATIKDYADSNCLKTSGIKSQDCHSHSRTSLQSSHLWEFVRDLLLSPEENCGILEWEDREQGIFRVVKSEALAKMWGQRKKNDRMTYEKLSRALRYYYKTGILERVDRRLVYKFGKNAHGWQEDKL
The following applies: protein: recombinant; tags: N-terminal GST; dsDNA, one strand shown. In a few lines: as §1

Another assay addresses T12, ETV3 (Homo sapiens, UniProt P41162-2 1-143).
T12 sequence: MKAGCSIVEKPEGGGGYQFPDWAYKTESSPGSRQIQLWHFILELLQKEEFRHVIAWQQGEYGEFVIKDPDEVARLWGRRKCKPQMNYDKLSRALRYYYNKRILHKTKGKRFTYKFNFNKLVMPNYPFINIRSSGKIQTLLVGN
The following applies: protein: recombinant; tags: N-terminal GST; dsDNA, one strand shown. In a few lines: as §1

In a further assay the target is ETV6 (Homo sapiens, UniProt P41212 1-452). The following applies: protein: recombinant; tags: N-terminal GST; dsDNA, one strand shown. The method in brief:
as §1

Chain of CRX (O43186 whole entry): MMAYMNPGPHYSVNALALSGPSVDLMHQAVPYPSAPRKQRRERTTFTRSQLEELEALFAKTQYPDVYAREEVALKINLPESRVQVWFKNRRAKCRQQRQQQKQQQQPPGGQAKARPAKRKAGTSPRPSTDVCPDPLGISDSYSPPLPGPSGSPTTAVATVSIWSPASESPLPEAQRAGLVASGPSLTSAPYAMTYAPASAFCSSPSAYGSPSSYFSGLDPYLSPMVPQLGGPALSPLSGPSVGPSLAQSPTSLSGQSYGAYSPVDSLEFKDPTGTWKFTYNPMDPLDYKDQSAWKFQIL
Chain of ETV6 (P41212 whole entry): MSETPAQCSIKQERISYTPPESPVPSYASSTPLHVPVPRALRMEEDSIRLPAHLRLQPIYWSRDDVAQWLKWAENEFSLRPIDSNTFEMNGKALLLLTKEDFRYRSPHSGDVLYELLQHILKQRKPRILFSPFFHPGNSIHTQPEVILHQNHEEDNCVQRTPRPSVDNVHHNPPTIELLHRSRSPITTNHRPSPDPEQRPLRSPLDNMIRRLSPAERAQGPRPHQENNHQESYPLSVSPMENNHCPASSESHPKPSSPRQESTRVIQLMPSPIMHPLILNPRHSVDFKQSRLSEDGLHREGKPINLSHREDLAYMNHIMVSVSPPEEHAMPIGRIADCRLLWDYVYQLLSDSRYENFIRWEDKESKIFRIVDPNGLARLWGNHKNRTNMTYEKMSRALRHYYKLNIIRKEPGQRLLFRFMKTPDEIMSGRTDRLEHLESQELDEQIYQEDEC
Chain of ETV5 (P41161 whole entry): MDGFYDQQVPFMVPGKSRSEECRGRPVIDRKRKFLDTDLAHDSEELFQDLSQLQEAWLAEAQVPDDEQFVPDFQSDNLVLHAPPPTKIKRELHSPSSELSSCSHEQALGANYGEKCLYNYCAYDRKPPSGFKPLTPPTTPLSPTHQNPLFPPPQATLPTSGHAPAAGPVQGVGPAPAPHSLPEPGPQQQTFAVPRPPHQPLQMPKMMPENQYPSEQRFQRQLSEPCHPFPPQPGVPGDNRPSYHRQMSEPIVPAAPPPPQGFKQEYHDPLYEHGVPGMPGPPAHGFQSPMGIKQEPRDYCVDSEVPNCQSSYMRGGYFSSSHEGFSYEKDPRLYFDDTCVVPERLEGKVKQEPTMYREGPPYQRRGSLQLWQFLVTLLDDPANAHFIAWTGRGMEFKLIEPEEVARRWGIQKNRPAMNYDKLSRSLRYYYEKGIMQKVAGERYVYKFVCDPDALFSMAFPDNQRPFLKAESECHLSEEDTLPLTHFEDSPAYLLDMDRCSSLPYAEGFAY
Chain of ETV1 (P50549 whole entry): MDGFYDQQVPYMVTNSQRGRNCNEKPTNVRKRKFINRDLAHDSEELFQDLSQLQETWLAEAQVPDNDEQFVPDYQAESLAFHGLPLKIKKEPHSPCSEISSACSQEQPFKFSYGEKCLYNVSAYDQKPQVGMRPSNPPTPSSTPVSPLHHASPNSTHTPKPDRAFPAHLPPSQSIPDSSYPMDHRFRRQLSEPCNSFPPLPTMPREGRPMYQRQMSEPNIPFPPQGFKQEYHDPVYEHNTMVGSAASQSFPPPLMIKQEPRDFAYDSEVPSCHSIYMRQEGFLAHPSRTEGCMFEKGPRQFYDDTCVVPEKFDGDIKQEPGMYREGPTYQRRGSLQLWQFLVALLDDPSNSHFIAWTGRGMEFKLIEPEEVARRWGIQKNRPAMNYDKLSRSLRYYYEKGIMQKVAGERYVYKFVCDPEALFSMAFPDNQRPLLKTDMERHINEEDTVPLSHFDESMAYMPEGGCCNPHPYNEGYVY

Turning to AAATAC, the binding signal with FEV is 1.41 fold enrichment (6-mer frequency, TF over GST control); in the assay with ETV5, 1.43 fold enrichment (6-mer frequency, TF over GST control); with HSF1 it was 1.36 fold enrichment (6-mer frequency, TF over GST control); with SPIC, 1.3 fold enrichment (6-mer frequency, TF over GST control); with ELF4, 1.36 fold enrichment (6-mer frequency, TF over GST control); in the assay with ELK4, 1.18 fold enrichment (6-mer frequency, TF over GST control). The binding signal in the assay with ETV2 is 1.51 fold enrichment (6-mer frequency, TF over GST control); in the assay with ELF3, 1.37 fold enrichment (6-mer frequency, TF over GST control); with CRX it was 1.46 fold enrichment (6-mer frequency, TF over GST control); in the assay with ETV1 it was 1.39 fold enrichment (6-mer frequency, TF over GST control); in the assay with ERF, 1.48 fold enrichment (6-mer frequency, TF over GST control); with ETV3L it was 1.35 fold enrichment (6-mer frequency, TF over GST control). Further, the binding signal with ETS2 was 1.39 fold enrichment (6-mer frequency, TF over GST control); in the assay with SPDEF it was 1.41 fold enrichment (6-mer frequency, TF over GST control); with ETV7, 1.5 fold enrichment (6-mer frequency, TF over GST control); with ELF5, 1.52 fold enrichment (6-mer frequency, TF over GST control); in the assay with ETV3, 1.39 fold enrichment (6-mer frequency, TF over GST control); with ETV6, 1.49 fold enrichment (6-mer frequency, TF over GST control).
